Measurements from PubChem BioAssay (Tox21).
Several values for one entry are separate records, joined by “and”; a condition that tells them apart may be missing. Equal values may be shown once. Results filed as inconclusive are left out. More than one record can exist for a structure, and the calls need not agree. Activity calls are given as the source filed them. Unless noted, calls come from the whole dose curve.

Tests used:
[1] = Nuclear factor erythroid 2-related factor 2/antioxidant responsive element (Nrf2/ARE) small molecule agonists: luciferase reporter gene qHTS assay in human keratinocytes (AID 1919969); note: nearly all actives have a fitted effect of over 35% in size; note: potency is the fitted concentration of half-maximal effect
[2] = biological target: Gonadotropin-releasing hormone receptor (Homo sapiens) (UniProt P30968); test: Human gonadotropin-releasing hormone receptor (GnRHR) small molecule agonists, calcium flux assay in GnRHR-HEK293 cells (AID 1920063); note: nearly all actives have a fitted effect of over 35% in size
Sequence of Gonadotropin-releasing hormone receptor (Homo sapiens) (P30968 whole entry, looked up): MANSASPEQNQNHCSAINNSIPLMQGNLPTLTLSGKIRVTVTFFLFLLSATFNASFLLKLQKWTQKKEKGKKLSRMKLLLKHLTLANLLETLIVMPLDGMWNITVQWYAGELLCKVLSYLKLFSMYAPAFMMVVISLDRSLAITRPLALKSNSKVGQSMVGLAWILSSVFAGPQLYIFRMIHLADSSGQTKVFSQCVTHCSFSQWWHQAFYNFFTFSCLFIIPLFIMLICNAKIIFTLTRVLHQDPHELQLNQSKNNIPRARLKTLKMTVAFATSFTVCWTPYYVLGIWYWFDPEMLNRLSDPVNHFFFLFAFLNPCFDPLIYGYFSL
How it was run: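 Agonist mode: compounds at 15 concentrations, in triplicate, went onto calcium dye-loaded GnRHR-HEK293 cells. Intracellular calcium was then followed as 480/540 nm fluorescence at 1 s intervals over 3 min.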

[3] = biological target: KiSS-1 receptor (Homo sapiens) (UniProt Q969F8); test: Human kisspeptin (KISS1R) small molecule agonists, calcium flux assay in KISS1R-HEK293 cells (AID 1920064; active = well fitted activation curve with a large enough effect in the repeat runs)
Sequence of KiSS-1 receptor (Homo sapiens) (Q969F8 whole entry, looked up): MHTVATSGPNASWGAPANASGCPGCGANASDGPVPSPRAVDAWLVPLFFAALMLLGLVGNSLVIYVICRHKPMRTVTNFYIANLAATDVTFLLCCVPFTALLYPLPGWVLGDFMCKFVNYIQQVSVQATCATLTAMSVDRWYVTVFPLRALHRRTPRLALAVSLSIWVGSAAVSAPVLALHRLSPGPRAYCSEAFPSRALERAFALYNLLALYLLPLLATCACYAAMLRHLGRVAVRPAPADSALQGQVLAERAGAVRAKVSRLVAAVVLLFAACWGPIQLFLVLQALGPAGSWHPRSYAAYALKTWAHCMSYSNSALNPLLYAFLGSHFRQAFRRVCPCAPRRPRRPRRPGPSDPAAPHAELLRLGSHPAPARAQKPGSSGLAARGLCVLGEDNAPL
How it was run: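 Agonist mode: intracellular calcium rise tracked at 1 s intervals over 3 min (480/540 nm) immediately after compound addition to dye-loaded KISS1R-HEK293 stable cells. Each compound tested at 15 concentrations in triplicate.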

[4] = G protein-coupled receptor (GPCR) small molecule agonists, calcium flux assay: HEK293 wild type cell line counter screen (AID 1920065)
How it was run: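 Calcium flux counter screen: compound added in agonist mode at 15 concentrations in triplicate to dye-loaded parental HEK293 cells. Fluorescence (480/540) read kinetically for 3 min; ATP served as positive control.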

[5] = p53 small molecule agonists, cell-based qHTS assay with rat liver microsomes (AID 1963578)
How it was run: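 p53RE-bla cells, 4,000/well, pre-incubated 5 h, then given compounds plus rat liver microsomes (0.5 mg/mL final) and NADPH (0.5 mg/mL final). Incubation 16 h at 37 C; beta-lactamase reporter read by LiveBLAzer fluorescence after 2 h at room temperature.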

[6] = p53 small molecule agonists, cell-based qHTS assay with human liver microsomes: qHTS cell viability counter screen (AID 1963579); note: nearly all actives have a fitted effect of over 45% in size; note: potency is the fitted concentration of half-maximal effect
How it was run: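 p53RE-bla cells, 4,000/well, dosed 5 hours after plating, with human liver microsomes (0.5 mg/mL final) plus NADPH (0.5 mg/mL final), 16 hours at 37 C. Viability read as CellTiter-Glo luminescence after 30 min at room temperature.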

[7] = p53 small molecule agonists, cell-based qHTS assay with rat liver microsomes: qHTS cell viability counter screen (AID 1963580); note: nearly all actives have a fitted effect of over 45% in size
How it was run: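 Cytotoxicity counter screen: intracellular ATP measured by CellTiter-Glo luminescence in the same wells as the beta-lactamase reporter read, on HCT-116 p53RE-bla cells exposed 16 h at 37 C to compounds with rat liver microsomes and NADPH, each 0.5 mg/mL final.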

[8] = p53 small molecule agonists, cell-based qHTS assay: qHTS cell viability counter screen (AID 1963581); note: nearly all actives have a fitted effect of over 45% in size
How it was run: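 Counter screen read by CellTiter-Glo luminescence (ATP content, 30 min at room temperature), run in the same wells as the beta-lactamase reporter read. HCT-116 p53RE-bla cells saw compounds for 16 h at 37 C.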

[9] = biological target: 5-hydroxytryptamine receptor 2A (Homo sapiens) (UniProt P28223); test: 5-hydroxytryptamine receptor 2A (HTR2A) small molecule antagonists, cell-based qHTS assay (AID 1963586); note: nearly all actives have a fitted effect of over 45% in size; note: potency is the fitted concentration of half-maximal effect
Sequence of 5-hydroxytryptamine receptor 2A (Homo sapiens) (P28223 whole entry, looked up): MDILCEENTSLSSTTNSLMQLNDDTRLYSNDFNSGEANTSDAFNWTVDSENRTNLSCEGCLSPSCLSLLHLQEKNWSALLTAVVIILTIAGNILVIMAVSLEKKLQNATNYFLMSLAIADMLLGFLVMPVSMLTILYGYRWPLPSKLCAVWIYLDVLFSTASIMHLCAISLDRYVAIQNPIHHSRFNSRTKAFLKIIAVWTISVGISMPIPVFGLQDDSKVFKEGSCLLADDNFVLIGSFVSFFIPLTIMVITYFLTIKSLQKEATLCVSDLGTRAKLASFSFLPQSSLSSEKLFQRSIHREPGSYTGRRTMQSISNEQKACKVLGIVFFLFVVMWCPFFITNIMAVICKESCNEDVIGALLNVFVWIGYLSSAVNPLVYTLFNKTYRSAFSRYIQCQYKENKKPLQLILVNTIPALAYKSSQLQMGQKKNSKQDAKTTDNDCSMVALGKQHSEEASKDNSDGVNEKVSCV
How it was run: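 CHO cells stably expressing human HTR2A were plated for 18 h at 37 C, then loaded with calcium dye for 1 h. Compounds were preincubated 5 min at room temperature before DOI (4 nM solution) was added. Kinetic fluorescence was read for 3 min.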

[10] = biological target: 5-hydroxytryptamine receptor 2A (Homo sapiens) (UniProt P28223); test: 5-hydroxytryptamine receptor 2A (HTR2A) small molecule agonists, cell-based qHTS assay (AID 1963587); note: nearly all actives have a fitted effect of over 30% in size
How it was run: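 CHO cells stably expressing human HTR2A, plated 18 h, loaded with calcium dye 1 h at 37 C. Agonist mode: compounds added and intracellular calcium fluorescence recorded kinetically for 2 min at 1 sec intervals.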

[11] = biological target: Muscarinic acetylcholine receptor M1 (Homo sapiens) (UniProt P11229); test: Cholinergic receptor muscarinic 1 (CHRM1) small molecule agonists, cell-based qHTS assay (AID 1963589); note: nearly all actives have a fitted effect of over 35% in size
Sequence of Muscarinic acetylcholine receptor M1 (Homo sapiens) (P11229 whole entry, looked up): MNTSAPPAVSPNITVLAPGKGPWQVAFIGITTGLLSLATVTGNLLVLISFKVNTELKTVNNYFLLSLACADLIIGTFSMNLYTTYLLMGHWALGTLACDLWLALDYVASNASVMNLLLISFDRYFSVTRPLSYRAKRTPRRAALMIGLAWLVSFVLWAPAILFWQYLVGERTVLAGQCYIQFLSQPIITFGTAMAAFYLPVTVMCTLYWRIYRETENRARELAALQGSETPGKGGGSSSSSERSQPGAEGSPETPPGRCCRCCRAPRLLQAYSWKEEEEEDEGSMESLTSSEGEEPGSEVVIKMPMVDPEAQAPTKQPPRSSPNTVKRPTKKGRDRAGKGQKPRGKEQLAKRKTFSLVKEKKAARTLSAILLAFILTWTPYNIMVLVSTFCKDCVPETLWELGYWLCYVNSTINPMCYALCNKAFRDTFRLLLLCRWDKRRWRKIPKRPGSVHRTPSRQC
How it was run: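 Agonist-mode calcium-flux screen: compounds at 15 concentrations, three independent runs, were pin-transferred onto dye-loaded human CHRM1-CHO cells. Fluorescence was then recorded kinetically every second over minutes.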

[12] = cAMP Responsive Elements (CRE) small molecule agonists, cell-based qHTS assay (AID 1963590)
How it was run: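 Agonist mode: compound added to CRE-bla HEK 293T cells (2,000/well, 18 h after plating) for 3 h at 37 C/5% CO2. Reporter activity detected via FRET beta-lactamase substrate, 2 h room-temperature loading.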

[13] = biological target: Beta-2 adrenergic receptor (Homo sapiens) (UniProt P07550); test: Adrenergic beta2 receptor (ADRB2) small molecule antagonists, cell-based qHTS assay (AID 1963592); note: series mostly up to about 92 µM; nearly all actives have a fitted effect of over 50% in size
Sequence of Beta-2 adrenergic receptor (Homo sapiens) (P07550 whole entry, looked up): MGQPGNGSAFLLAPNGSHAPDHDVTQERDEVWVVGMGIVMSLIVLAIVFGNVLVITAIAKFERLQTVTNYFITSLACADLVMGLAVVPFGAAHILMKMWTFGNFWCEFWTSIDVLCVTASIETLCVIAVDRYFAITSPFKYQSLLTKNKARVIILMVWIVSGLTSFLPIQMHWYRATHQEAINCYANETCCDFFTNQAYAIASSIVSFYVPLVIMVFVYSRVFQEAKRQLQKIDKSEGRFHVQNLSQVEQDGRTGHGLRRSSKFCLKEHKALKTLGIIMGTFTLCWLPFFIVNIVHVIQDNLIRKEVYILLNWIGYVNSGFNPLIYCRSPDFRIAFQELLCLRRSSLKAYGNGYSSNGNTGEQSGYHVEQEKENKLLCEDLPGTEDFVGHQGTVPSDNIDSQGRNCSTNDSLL
How it was run: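 Assay format: CHO-ADRB2 cells, 18-20hr seeding at 37C/5% CO2, then compound plus 1nM isoproterenol agonist mix for 0.5hr RT. Homogeneous time-resolved fluorescence cAMP detection after 1hr, expressed as 665/615 nm ratio.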

[14] = biological target: D(2) dopamine receptor (Homo sapiens) (UniProt P14416); test: Dopamine D2 receptor (DRD2) small molecule agonists, cell-based qHTS assay (AID 1963594); note: nearly all actives have a fitted effect of over 35% in size
Sequence of D(2) dopamine receptor (Homo sapiens) (P14416 whole entry, looked up): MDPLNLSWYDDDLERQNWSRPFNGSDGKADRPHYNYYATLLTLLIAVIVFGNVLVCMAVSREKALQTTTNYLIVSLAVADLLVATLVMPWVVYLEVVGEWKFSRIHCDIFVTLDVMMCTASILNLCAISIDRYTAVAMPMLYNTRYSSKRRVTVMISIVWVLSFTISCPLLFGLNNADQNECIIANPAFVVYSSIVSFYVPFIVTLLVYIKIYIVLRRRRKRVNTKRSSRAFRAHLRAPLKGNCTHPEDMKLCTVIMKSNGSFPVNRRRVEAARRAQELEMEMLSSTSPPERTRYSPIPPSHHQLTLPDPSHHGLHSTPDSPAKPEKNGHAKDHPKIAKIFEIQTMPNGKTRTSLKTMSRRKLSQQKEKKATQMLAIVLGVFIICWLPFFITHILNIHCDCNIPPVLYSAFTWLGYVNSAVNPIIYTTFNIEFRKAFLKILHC
How it was run: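 HEK293 cells stably expressing human DRD2, pre-treated with PDE inhibitor Ro20-1724 (0.1 mM final) and compound 10 min at room temperature, then stimulated with NKH477 (200nM […]) for 30 min. cAMP read by HTRF (665/620 nm).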

[15] = biological target: D(2) dopamine receptor (Homo sapiens) (UniProt P14416); test: Dopamine D2 receptor (DRD2) small molecule antagonists, cell-based qHTS assay (AID 1963595; active = well fitted inhibition curve with a large enough effect in the signal ratio in the repeat runs, with a control signal flat; the % refers to the signal ratio)
How it was run: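 Human DRD2 antagonist qHTS measuring cAMP by HTRF. The cells are exposed to compound for 10 min, then to NKH477 (200 nM) and quinpirole (12 nM) for 30 min at RT, with Ro20-1724 (0.1 mM) present throughout.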

[16] = p53 small molecule agonists, cell-based qHTS assay (AID 1963582; active = well fitted activation curve with a large enough effect in the signal ratio in the repeat runs, not every such curve was filed as active; the % refers to the signal ratio)
How it was run: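 Read-out is beta-lactamase FRET fluorescence after 2 h at room temperature with LiveBLAzer B/G substrate. p53 response element-bla cells were treated 16 h at 37 C with compounds in DMSO, added 5 h after seeding.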

[17] = biological target: Muscarinic acetylcholine receptor M1 (Homo sapiens) (UniProt P11229); test: Cholinergic receptor muscarinic 1 (CHRM1) small molecule antagonists, cell-based qHTS assay (AID 1963588); note: nearly all actives have a fitted effect of over 40% in size
How it was run: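 Compounds were tested at 15 concentrations in three independent runs. Dye-loaded CHRM1-CHO cells were exposed 5 min at room temperature before stimulation by acetylcholine added at 50nM. Intracellular calcium was read kinetically on FDSS for 3 min.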

[18] = cAMP Responsive Elements (CRE) small molecule antagonists, cell-based qHTS assay (AID 1963591; active = well fitted inhibition curve with a large enough effect in the signal ratio in the repeat runs, not every such curve was filed as active; the % refers to the signal ratio)
How it was run: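 Antagonist mode: compounds are added alongside the adenylyl cyclase activator NKH477 (0.25 uM final) to CRE-bla HEK293T cells for 3 h. LiveBLAzer FRET substrate, 2 h at room temperature, reports bla expression.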

[19] = biological target: Beta-2 adrenergic receptor (Homo sapiens) (UniProt P07550); test: Adrenergic beta2 receptor (ADRB2) small molecule agonists, cell-based qHTS assay (AID 1963593);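 note: CHO cells stably overexpressing human ADRB2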
How it was run: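 CHO cells stably over-expressing ADRB2 were plated overnight at 37C, then dosed with compounds plus a stimulation mix containing 100uM IBMX and 25uM Ro-20-1724 for 0.5hr at room temperature. cAMP was measured by HTRF competition, 1hr.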

[20] = p53 small molecule agonists, cell-based qHTS assay with human liver microsomes (AID 1963577)
How it was run: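 p53RE-bla cells, 4,000/well, compound added after 5 h, with human liver microsomes 0.5 mg/mL and NADPH 0.5 mg/mL final; 16 h at 37 C, then LiveBLAzer 2 h RT, fluorescence.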

Measured: Potency

CC(C)(c1ccc(OCC2CO2)cc1)c1ccc(OCC2CO2)cc1 (configuration not stated)
active: [1] 27.7 µM and 27.3 µM
not listed: [16] | [17] | [18] | [19] | [20]
inactive: all other assays above

N#CCCCCC#N
not listed: [8] | [20]
inactive: all other assays above

O=NN1CCOCC1
not listed: [5] | [11]
inactive: all other assays above

CCCCOC(=O)c1ccccc1C(=O)O
not listed: [2] | [19]
inactive: all other assays above

CC(C)(c1ccccc1)c1cc(-n2nc3ccccc3n2)c(O)c(C(C)(C)c2ccccc2)c1
not listed: [2] | [19]
inactive: all other assays above

CCOC(=O)CC(SP(=S)(OC)OC)C(=O)OCC (configuration not stated)
active: [1] 24.3 µM
not listed: [5] | [16] | [19]
inactive: all other assays above

C=Cc1cccc(CCl)c1
not listed: [5] | [8] | [13] | [19]
inactive: all other assays above

CCCCC(CC)COC(=O)Cl (configuration not stated)
not listed: [5] | [12] | [16] | [17] | [20]
inactive: all other assays above

N#CS
not listed: [1]
inactive: all other assays above

O=[N+]([O-])c1ccccc1
not listed: [3] | [15] | [17]
inactive: all other assays above

CCCCCCCCCCCCn1cc[n+](C)c1
inactive and 33.7 µM (active): [9]
inactive: [1] | [3] | [4] | [12] | [18] | [19] | [14]

CCCCn1cc[n+](C)c1
inactive and 40.8 µM (active): [6]
not listed: [1] | [5] | [7] | [13] | [15] | [16] | [20]
inactive: all other assays above
